# Source: PubChem BioAssay
# “And” between values parts separate entries of the source, which are not always exact repeats. Equal values may be shown once. Some compounds were tested as several samples or in several runs, with calls that do not always agree. The source made the active and inactive calls.
# What was measured:
# [1] = tested on: PRMT1 (protein arginine N-methyltransferase 1); assay: PRMT1 binders on small-molecule microarrays, primary screen, biochemical, small-molecule microarray, 635 nm fluorescence (AID 1088); conditions: small-molecule microarray binding, higher = more signal;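 note: binding of Prmt1 protein to compounds spotted on small-molecule microarray slides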
# [2] = yeast growth modulation, basal conditions, primary screen, YJM789 clinical isolate, OD600, 24 h (AID 1089);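 note: growth of clinical yeast isolate S. cerevisiae YJM 789 seeded 1000 cells per well; test concentration not given here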; conditions: S. cerevisiae YJM789 growth, higher = more signal, called active from +8 up or from −8 down
# [3] = fission yeast growth modulation, primary screen, strain 972, OD600, 24 h, no modulator (AID 1090);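 note: basal condition with compound alone and no growth modifier present; test concentration not given here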; conditions: S. pombe 972 growth, higher = more signal, called active from +8 up or from −8 down
# [4] = S. cerevisiae growth modulation with rapamycin, primary screen, strain BY4716, OD600, 96 h (AID 1091); conditions: higher = more signal, called active from +8 up or from −8 down; note: test concentration not given here
# [5] = molecular target: Torsin-1A-interacting protein 2 (Homo sapiens) (UniProt Q8NFQ8); assay: LULL1 binders on small-molecule microarray, primary screen, cell lysate, human LULL1 lysate, 635/667 nm fluorescence (AID 1092); conditions: hLULL1 lysate binding, 635 nm fluorescence, higher = more signal;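 note: probe is lysate of COS7 cells overexpressing human LULL1; score merges per-feature 667 nm fluorescence with signal-to-noise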
# [6] = E. coli growth modulation, two-sided OD650, primary screen, E. coli filamentation project, strain DRC41, 24 h (AID 1093); conditions: OD650, 24 h, higher = more signal, called active from +8 up or from −8 down;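 note: MC1000 strain lacking acrAB efflux and sulA so SOS filamentation is blocked; test concentration not given here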
# [7] = small-molecule microarray binders of probe aLefty2, primary screen, biochemical, biotinylated probe, 635/667 nm fluorescence (AID 1094); conditions: higher = more signal;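 note: score merges spot fluorescence near 667 nm with spot signal-to-noise ratio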
# [8] = tested on: Noggin (protein binding on small-molecule microarray); assay: Noggin binders on small-molecule microarray, primary screen, biochemical, 635/667 nm fluorescence (AID 1095); conditions: 635 nm fluorescence, higher = more signal;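 note: score merges 667 nm feature fluorescence with signal to noise over triplicate slides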
# [9] = molecular target: Neurogenic locus notch homolog protein 3 (Homo sapiens) (UniProt Q9UM47); assay: NOTCH3 binders on small-molecule microarray, primary screen, biochemical, 635/667 nm fluorescence (AID 1096); conditions: NOTCH3 binding, 635 nm fluorescence, higher = more signal
# [10] = small-molecule microarray binders of probe aEGFR, primary screen, biochemical, biotinylated probe, 635/667 nm fluorescence (AID 1097); conditions: higher = more signal;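 note: probe is a biotinylated anti-EGFR antibody binding compounds printed on slides; score combines fluorescence near 667 nm and signal to noise of each spot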
# Sequence of Neurogenic locus notch homolog protein 3 (Homo sapiens) (Q9UM47 whole entry, looked up): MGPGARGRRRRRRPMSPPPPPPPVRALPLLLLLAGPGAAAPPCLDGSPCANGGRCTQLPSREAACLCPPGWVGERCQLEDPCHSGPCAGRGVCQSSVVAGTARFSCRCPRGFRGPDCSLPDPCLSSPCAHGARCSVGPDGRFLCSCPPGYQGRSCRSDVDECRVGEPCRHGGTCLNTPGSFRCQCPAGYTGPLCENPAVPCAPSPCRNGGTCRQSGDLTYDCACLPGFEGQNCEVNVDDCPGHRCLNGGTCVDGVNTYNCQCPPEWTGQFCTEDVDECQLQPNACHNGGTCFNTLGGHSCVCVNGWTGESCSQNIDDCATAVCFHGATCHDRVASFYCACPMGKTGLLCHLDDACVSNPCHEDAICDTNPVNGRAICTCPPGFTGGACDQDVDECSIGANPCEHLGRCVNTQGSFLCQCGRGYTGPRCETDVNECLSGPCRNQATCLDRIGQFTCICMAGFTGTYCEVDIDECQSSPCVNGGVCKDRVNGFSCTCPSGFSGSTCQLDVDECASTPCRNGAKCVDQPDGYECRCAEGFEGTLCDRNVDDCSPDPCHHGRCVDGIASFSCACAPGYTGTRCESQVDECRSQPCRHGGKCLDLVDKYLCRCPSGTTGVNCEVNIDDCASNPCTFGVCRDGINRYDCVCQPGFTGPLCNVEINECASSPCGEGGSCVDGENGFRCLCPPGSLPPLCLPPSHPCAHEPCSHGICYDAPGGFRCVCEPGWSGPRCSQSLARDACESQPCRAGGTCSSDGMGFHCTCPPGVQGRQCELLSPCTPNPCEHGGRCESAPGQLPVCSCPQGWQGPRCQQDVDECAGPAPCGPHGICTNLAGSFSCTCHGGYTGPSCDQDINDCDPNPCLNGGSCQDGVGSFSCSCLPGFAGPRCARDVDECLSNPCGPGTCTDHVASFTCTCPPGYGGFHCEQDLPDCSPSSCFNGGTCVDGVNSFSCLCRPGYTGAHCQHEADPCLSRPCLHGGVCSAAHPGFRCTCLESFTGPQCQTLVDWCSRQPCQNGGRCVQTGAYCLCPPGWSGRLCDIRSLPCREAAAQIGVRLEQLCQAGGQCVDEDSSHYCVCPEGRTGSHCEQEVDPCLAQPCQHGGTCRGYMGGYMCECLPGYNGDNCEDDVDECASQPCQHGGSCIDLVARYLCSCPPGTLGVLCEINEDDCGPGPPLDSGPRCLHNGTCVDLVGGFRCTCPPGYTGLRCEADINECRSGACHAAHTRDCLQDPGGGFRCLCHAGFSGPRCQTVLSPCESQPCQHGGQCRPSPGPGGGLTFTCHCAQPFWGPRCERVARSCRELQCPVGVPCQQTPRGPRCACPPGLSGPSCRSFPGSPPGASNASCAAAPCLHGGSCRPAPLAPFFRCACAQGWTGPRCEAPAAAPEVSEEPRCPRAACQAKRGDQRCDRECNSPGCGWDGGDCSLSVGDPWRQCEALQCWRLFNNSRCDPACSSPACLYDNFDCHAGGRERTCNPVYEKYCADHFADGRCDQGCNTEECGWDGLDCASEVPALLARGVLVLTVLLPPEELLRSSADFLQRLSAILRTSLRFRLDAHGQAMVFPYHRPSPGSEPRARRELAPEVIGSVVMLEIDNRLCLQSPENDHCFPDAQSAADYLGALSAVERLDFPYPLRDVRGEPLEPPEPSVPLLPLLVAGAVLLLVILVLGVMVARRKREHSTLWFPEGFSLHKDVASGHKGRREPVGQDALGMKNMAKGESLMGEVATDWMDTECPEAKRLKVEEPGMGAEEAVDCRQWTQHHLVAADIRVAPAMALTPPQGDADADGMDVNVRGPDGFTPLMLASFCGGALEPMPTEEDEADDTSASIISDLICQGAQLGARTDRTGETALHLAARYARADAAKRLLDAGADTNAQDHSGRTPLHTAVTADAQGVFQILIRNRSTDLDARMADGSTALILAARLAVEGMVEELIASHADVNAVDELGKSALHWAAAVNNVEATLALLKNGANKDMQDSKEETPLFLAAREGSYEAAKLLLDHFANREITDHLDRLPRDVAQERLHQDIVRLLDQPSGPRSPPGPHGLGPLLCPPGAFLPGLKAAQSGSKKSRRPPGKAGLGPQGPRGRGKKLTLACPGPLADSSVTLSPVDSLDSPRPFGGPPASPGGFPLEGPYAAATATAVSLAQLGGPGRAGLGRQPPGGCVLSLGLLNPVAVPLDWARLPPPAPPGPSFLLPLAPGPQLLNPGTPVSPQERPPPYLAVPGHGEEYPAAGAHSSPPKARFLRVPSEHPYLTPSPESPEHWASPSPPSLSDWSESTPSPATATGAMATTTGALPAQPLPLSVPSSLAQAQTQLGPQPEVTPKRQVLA
# Sequence of Torsin-1A-interacting protein 2 (Homo sapiens) (Q8NFQ8 whole entry, looked up): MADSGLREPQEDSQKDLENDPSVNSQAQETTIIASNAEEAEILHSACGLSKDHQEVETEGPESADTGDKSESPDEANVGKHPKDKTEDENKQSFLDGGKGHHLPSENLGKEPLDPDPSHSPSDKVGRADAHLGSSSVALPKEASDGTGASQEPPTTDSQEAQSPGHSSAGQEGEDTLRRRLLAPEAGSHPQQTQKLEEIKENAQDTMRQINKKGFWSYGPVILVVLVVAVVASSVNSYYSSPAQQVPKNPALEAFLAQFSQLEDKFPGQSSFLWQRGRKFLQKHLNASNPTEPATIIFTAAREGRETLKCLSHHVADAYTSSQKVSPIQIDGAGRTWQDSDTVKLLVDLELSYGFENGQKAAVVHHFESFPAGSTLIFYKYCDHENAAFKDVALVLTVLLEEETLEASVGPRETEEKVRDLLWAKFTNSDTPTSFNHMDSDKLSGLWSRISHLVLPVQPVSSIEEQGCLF
SMILES,composite z-score [1],z-score [2],z-score [3],z-score [4],composite z-score [5],z-score [6],composite z-score [7],composite z-score [8],composite z-score [9],composite z-score [10]
Cc1cc2c(nc1C)CCCN2CC(C)ON=C[C@@H](C)[C@H](OCc1ccccc1)C(C)C (stereo not given in full),-1.37,0.481 (inactive),0.514 (inactive),1.24 (inactive),-0.817,0.448 (inactive),-0.134,0.41,0.298,-0.068
C#CCCCON=C1C[C@@H](O)[C@@H](O)[C@@H]2[C@@H]3C(=O)N(C4CCCCC4)C(=O)[C@@H]3CC[C@H]12,0.589,-0.177 (inactive),-0.539 (inactive),-0.193 (inactive),1,0.318 (inactive),0.0103,0.417,0.71,-0.0842
COC(=O)C1=C(C)N(Cc2ccccc2)C2=C(C(C)=O)[C@H](c3ccccc3)[C@@](O)(C(=O)OC)C(=O)N2[C@@H]1c1ccccc1,1.09 and -0.374,0.0482 (inactive) and -3.34 (inactive),-4.6 (inactive) and -4.09 (inactive),-0.873 (inactive) and -2.14 (inactive),0.72 and -0.756,-0.0134 (inactive) and -0.274 (inactive),-0.0873 and -0.254,0.409 and 0.203,1.13 and -0.352,0.0729 and -0.118
CCOC(=O)c1ccc(NC(=O)O[C@H]2[C@H](OC(=O)Nc3ccccc3)[C@H](OC(=O)Nc3ccccc3)[C@@H](OC)O[C@@H]2CO)cc1,1.53,1.65 (inactive) and 0.863 (inactive),1.87 (inactive) and 1.43 (inactive),-1.19 (inactive) and 8.89 (active),3.01 and 3.02,0.626 (inactive) and 0.455 (inactive),0.375 and 0.0544,0.536 and 1.04,1.04 and 1.05,0.445 and -0.0118
O=C(NN=C1C[C@@H](O)[C@@H](O)[C@@H]2[C@@H]3C(=O)N(Cc4ccc5c(c4)OCO5)C(=O)[C@@H]3CC[C@H]12)OCc1ccccc1,1.15,0.48 (inactive),-0.157 (inactive),0.191 (inactive),-0.815,1.01 (inactive),-0.0047,0.707,-0.0259,-0.0828
C=CC[C@@H](O)c1ccc(OCCO)cc1,0.347 and -0.516,-2.53 (inactive) and -2.22 (inactive),-10.4 (active) and -1.63 (inactive),-0.121 (inactive) and -0.238 (inactive),-0.821 and -0.479,0.638 (inactive) and 0.664 (inactive),0.0698 and 0.066,0.29 and -0.934,-1.03 and -0.668,-0.272 and -0.305
CC(CO)N1C(=O)[C@@H]2C3C(=O)OCCC=C[C@H]3OC23C=CCN(c2ccc(Cl)cc2)C(=O)[C@@H]13 (stereo not given in full),-1.06 and 1.32,1.37 (inactive) and -1.45 (inactive),0.628 (inactive) and -1.21 (inactive),0.872 (inactive) and -0.713 (inactive),-0.81 and 3.57,0.226 (inactive) and -0.379 (inactive),0.149 and -0.0998,-2.2 and -0.556,-1.43 and 0.107,-0.186 and -0.0788
Cc1ccc(S(=O)(=O)N[C@H]2COC(=O)[C@@H](C)COC(=O)[C@H](C)NC(=O)CC=C[C@H]2C)cc1,0.277,-0.0016 (inactive),-0.838 (inactive),-0.351 (inactive),-0.487,0.147 (inactive),-0.121,1.17,0.646,-0.0862
CCOC(=O)[C@H](Cc1ccccc1)NC(=O)CCC1CC(OC(=O)NCc2cccc3ccccc23)CC2(CCCC(COC(=O)NCCCN3CCCC3=O)O2)O1 (stereo not given in full),1.21,-1.18 (inactive),0.134 (inactive),-0.896 (inactive),2.01,-0.288 (inactive),-0.148,0.692,1.01,-0.0578
